Screening results (PubChem)
An excerpt weighted towards active compounds, which were near 6.1% of everything screened.
TGFb inhibitor: TGF-b pathway inhibition; HepG2 CAGA-GFP TGF-b/SMAD3 reporter, GFP fluorescence, 18 h; TGF-beta stimulated, 500 pg/mL final; Potency, µM (series often up to 46.1 µM), inactives show at the top dose activity, negative = inhibition, most hits filed as inhibitors; AID 588855; actives 1.2% (n = 410,000); also: % is scaled to controls: 0 for no effect and ±100 for the full control effect; nearly all actives have a fitted effect of over 65% in size
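First, reporter cells (HEPG2 CAGA-GFP) rested 2 h at 37 degrees C. Next, compounds were pinned in and TGF-beta added to 500 pg/mL final. After 18 h, GFP was imaged per cell and summed per well.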
ATXN viability: viability counter-screen for ATXN expression inhibitors; S2 cells (HEK-293 line with an ATXN2-luciferase reporter) viability, CellTiter-Fluor protease fluorescence, 24 h; Potency, µM (top dose mostly 56.7 µM), actives largely listed as cytotoxic; actives 0.49% (n = 400,000); AID 651635; also: nearly all actives have a fitted effect of over 40% in size
HepG2 tox: kills HepG2 cells in TGF-b inhibitor counter-screen; HepG2 CAGA-GFP viability, ATP luminescence, 18 h; Potency, µM (series often up to 46.1 µM), without a hit: at the top dose activity change, negative = cytotoxicity, hits mostly cytotoxic; actives 0.76% (n = 410,000); AID 588856
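HepG2 CAGA-GFP cells (1000/well, DMEM with 1% FBS) received compound, then TGF-beta at 500 pg/mL final, and were incubated 18 hours at 37 degrees C. Viability was read by CellTiter-Glo luminescence. Media-only wells were set as complete cell-killing and DMSO as no toxicity.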
Gal4-VP16 FLuc: Gal4-VP16 reporter inhibition counter-screen. Drosophila S2 Gal4-VP16 UAS-luciferase, luminescence, 20 h. Potency, µM (titrated, usually from 53.6 µM), for the others: at the highest dose activity, negative = inhibition, actives largely listed as inhibitors. actives 3.5% (n = 310,000). AID 2546;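 also: Gal4-VP16 expression switched on by copper sulfate through the metallothionein promoter; % is scaled to controls: 0 for no effect and ±100 for the full control effect; nearly all actives have a fitted effect of over 50% in size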
RORgamma inh: inhibitors of mouse ROR gamma transcriptional activity; P51450; Drosophila S2 Gal4-RORgamma UAS-luciferase reporter, 20 h; actives 5.4% (n = 310,000); Potency, µM (highest dose often 53.6 µM), for the others: at the highest dose activity change, negative = inhibition, hits mostly inhibitors; also: % is scaled to controls: 0 for no effect and ±100 for the full control effect; nearly all actives have a fitted effect of over 60% in size
Target sequence (P51450 whole entry, looked up, the tested form may be a part): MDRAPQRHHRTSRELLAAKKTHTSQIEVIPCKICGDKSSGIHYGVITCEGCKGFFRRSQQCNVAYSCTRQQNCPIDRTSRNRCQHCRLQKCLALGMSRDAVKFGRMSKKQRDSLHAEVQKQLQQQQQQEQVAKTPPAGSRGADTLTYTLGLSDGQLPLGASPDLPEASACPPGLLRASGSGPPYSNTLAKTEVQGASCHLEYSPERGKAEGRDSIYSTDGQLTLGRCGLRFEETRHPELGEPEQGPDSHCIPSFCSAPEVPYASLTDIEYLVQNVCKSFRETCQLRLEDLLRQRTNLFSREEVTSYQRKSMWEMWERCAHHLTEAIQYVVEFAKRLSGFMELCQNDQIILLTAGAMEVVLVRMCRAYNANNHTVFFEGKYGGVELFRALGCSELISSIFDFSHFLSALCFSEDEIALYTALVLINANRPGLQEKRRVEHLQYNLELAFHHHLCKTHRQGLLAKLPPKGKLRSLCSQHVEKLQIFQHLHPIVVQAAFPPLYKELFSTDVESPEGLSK
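Using a luciferase readout, inhibitors were identified by reduced reporter activity in Drosophila cells coexpressing a copper-inducible Gal4–ROR gamma fusion and UAS-driven Photinus luciferase, incubated 20 hr after 700 uM copper sulfate.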
ATXN2 expr inh: ATXN2 expression inhibition; HEK-293 ATXN2-luciferase reporter, luminescence, 24 h; Potency, µM (doses to about 57 µM), for inactives: at the top dose activity change, negative = inhibition, usual class: inhibitors; actives 0.72% (n = 360,000); AID 1745845; also: % is scaled to controls: 0 for no effect and ±100 for the full control effect; nearly all actives have a fitted effect of over 55% in size
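ATXN2-luciferase reporter cells (luciferase flanked by upstream and downstream ATXN2 gene portions) were treated 24 h at 37 °C with compounds at up to 57 uM. SteadyGlo luminescence gave expression; GF-AFC fluorescence gave viability.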
* marks the source's active call; other numbers are inactive results; [ ] = another dose, or the depositor's remark. Calls follow the shape of the dose curve; as a rule, active = well fitted curve in the direction sought with a large enough effect; inconclusive = small, poorly fitted or top-dose-only effect, or another doubt; inactive = no such curve, though single readings can be large; an effect the other way counts as inactive or inconclusive. Potency is read from the fitted curve at half-maximal effect.

Screening CCCCC(=O)NC(c1ccc(N(CC)CC)cc1)c1ccc2cccnc2c1O (centres undefined) returned TGFb inhibitor inconclusive, ATXN viability inactive, HepG2 tox -47.2%, Gal4-VP16 FLuc 2.82µM*, RORgamma inh 2.24µM* and ATXN2 expr inh 2.82µM*.
Screening COc1ccc(-c2cc(C(C)=O)c(C)n2CCC(=O)NCc2ccc(F)cc2)cc1 returned TGFb inhibitor -13.8% and HepG2 tox -3.8%.
Screening O=C(Nc1ccc(NC(=O)c2ccco2)nc1)c1ccco1 returned TGFb inhibitor -6.0%, ATXN viability inactive, HepG2 tox -30.8%, Gal4-VP16 FLuc -22.1%[10 µM] and RORgamma inh 7.94µM*.
O=C(Nc1cc2c(cc1C(=O)c1ccccc1Br)OCCO2)c1cccc(Cl)c1 was read as TGFb inhibitor 0.0%, ATXN viability inactive, HepG2 tox 10.3% and ATXN2 expr inh -16.9%.
Screening O=C1C2C(c3ccccc3)CC=CC2C(c2ccc(C(F)(F)F)cc2)N1Cc1ccccc1 (centres undefined) returned TGFb inhibitor 12.6µM*, HepG2 tox -56.6%, Gal4-VP16 FLuc inconclusive and RORgamma inh inconclusive.
For O=C(NC(=S)Nc1ccccc1N1CCCC1)c1ccc(F)cc1 the results were TGFb inhibitor 17.6%, ATXN viability inactive, HepG2 tox -5.4%, Gal4-VP16 FLuc -64.0%, RORgamma inh 1.58µM* and ATXN2 expr inh -3.0%.
For COc1cc(C=NOC(=O)Nc2ccccc2)cc(OC)c1OC the results were TGFb inhibitor 11.6%, ATXN viability inactive, HepG2 tox -0.4% and ATXN2 expr inh 10.7%.
`CC(C)(C)c1ccc(C(=O)NCCc2csc3nc(-c4ccccc4F)nn23)cc1` gave TGFb inhibitor 17.8µM*, ATXN viability inconclusive, HepG2 tox -22.3% and ATXN2 expr inh 0.2%.
O=C(Nc1nnc(C2=COCCO2)o1)c1ccc(Cl)cc1 was read as TGFb inhibitor 21.0%, ATXN viability inactive, HepG2 tox -7.1%, Gal4-VP16 FLuc -88.0%, RORgamma inh 0.631µM* and ATXN2 expr inh -16.3%.
Screening O=C(NNC(=O)c1cccnc1)c1ccncc1 returned TGFb inhibitor 5.4%, ATXN viability inactive, HepG2 tox -3.1%, Gal4-VP16 FLuc 1.2%, RORgamma inh 6.5% and ATXN2 expr inh -6.4%.
`OCCN1CCN(C(c2ccccc2Cl)c2sc3nc(-c4ccco4)nn3c2O)CC1` (centres undefined) gave TGFb inhibitor -20.7%, ATXN viability inactive, HepG2 tox -27.9% and ATXN2 expr inh 5.0%.
Cc1cccc(NC(=O)c2nc[nH]c2C(=O)NC[C@@H](C)O)c1 was read as TGFb inhibitor 16.5%, ATXN viability inconclusive, HepG2 tox -1.1% and ATXN2 expr inh -10.0%.
For COc1ccccc1C(=O)Nc1c2c(nn1-c1cccc(C)c1C)CS(=O)(=O)C2 the results were TGFb inhibitor -3.4%, ATXN viability inconclusive, HepG2 tox -6.5%, RORgamma inh -12.5%[0.365 µM] and ATXN2 expr inh -29.3%.
COc1ccc(C2CC(=O)Oc3cc(C)c(Cl)c(C)c32)cc1 (centres undefined) was read as TGFb inhibitor -15.5%, ATXN viability inactive, HepG2 tox -8.0%, Gal4-VP16 FLuc 31.6µM*, RORgamma inh inconclusive and ATXN2 expr inh -20.4%.
`CC(=O)N(Cc1ccc(F)cc1)C1=C(NCCc2ccccc2)C(=O)c2ccccc2C1=O` gave TGFb inhibitor inconclusive, ATXN viability 28.2µM*, HepG2 tox 3.98µM*, Gal4-VP16 FLuc inconclusive, RORgamma inh 0.0% and ATXN2 expr inh 12.6µM*.
`Cc1nnc(N/N=C/c2cc([N+](=O)[O-])c(N3CCC(C)CC3)cc2N2CCC(C)CC2)n1N` gave TGFb inhibitor -12.7%, ATXN viability inactive, HepG2 tox -96.1%, Gal4-VP16 FLuc inconclusive, RORgamma inh 15.8µM* and ATXN2 expr inh -26.7%.
`CC1=C(CO)C(=O)O[C@@H]([C@@H](C)[C@H]2CC[C@H]3[C@@H]4C[C@H]5O[C@]56[C@@H](O)C=CC(=O)[C@]6(C)[C@@H]4CC[C@]23C)C1` gave ATXN2 expr inh 3.06µM*.
Screening Cc1ccc(/C(=C\CN2CCCC2)c2cccc(/C=C/C(=O)O)n2)cc1 returned ATXN viability inactive.
`CCN(CC(=O)NC(C)(C)C)C(=O)c1ccccc1SCC(=O)NC1CCCCCCC1` gave TGFb inhibitor -22.5%, ATXN viability inactive, HepG2 tox -22.9%, Gal4-VP16 FLuc -9.2%, RORgamma inh 2.3% and ATXN2 expr inh -12.1%.
For COc1ccc(-c2cc(C(=O)N3CCCCCC3)no2)cc1 the results were TGFb inhibitor 12.1%, ATXN viability inactive, HepG2 tox -13.9%, Gal4-VP16 FLuc -18.7%, RORgamma inh -36.7% and ATXN2 expr inh 0.3%.
COc1cc(OC)cc(C(=O)Nc2cccc(NC(=O)c3cc(OC)cc(OC)c3)n2)c1 was read as TGFb inhibitor -7.7%, ATXN viability inconclusive, HepG2 tox -70.2% and ATXN2 expr inh -13.3%.
Cc1nc2ccccc2cc1OCc1ccc(Cl)cc1 was read as TGFb inhibitor -13.9%, ATXN viability inactive, HepG2 tox -49.0%, Gal4-VP16 FLuc 3.55µM*, RORgamma inh inconclusive and ATXN2 expr inh -6.2%.
Screening CC(O)[C@H]1CN=C(N)N1CCc1cc(C(F)(F)F)cc(C(F)(F)F)c1 (some centres undefined) returned TGFb inhibitor 3.5%, ATXN viability inactive, HepG2 tox -8.4%, Gal4-VP16 FLuc -3.9%, RORgamma inh -2.3% and ATXN2 expr inh 8.4%.
Screening CCOc1ccc(C2C(C(N)=O)=C(C)Nc3nc(-c4ccc(OC)cc4)nn32)cc1 (centres undefined) returned TGFb inhibitor -4.9%, ATXN viability inactive, HepG2 tox -5.1% and ATXN2 expr inh -4.8%.
`O=C1C2CCCN2C(c2ccc(Cl)cc2)N1c1nccs1` (centres undefined) gave TGFb inhibitor -7.4%, ATXN viability inactive, HepG2 tox -18.8%, Gal4-VP16 FLuc -22.4%, RORgamma inh 12.6µM* and ATXN2 expr inh -10.3%.
`COc1ccc(NC(=O)Nc2cccc(-c3cn4cccnc4n3)c2)cc1` gave TGFb inhibitor -4.6%, ATXN viability inconclusive, HepG2 tox -7.1% and ATXN2 expr inh 32.9%.
`Cc1cc(C)cc(-n2c(C)cc(C(=S)N3CCOCC3)c2C)c1` gave TGFb inhibitor 2.2%, ATXN viability inactive, HepG2 tox -5.6%, Gal4-VP16 FLuc 15.8µM*, RORgamma inh 3.16µM* and ATXN2 expr inh -13.5%.
Screening O=C(N/N=C/c1ccc[nH]1)c1ccc([N+](=O)[O-])cc1 returned TGFb inhibitor -0.3%, ATXN viability inactive, HepG2 tox -12.4%, Gal4-VP16 FLuc 5.62µM*, RORgamma inh 3.98µM* and ATXN2 expr inh 21.1%.
`O=c1cc(-c2ccc(F)cc2)nc(SCc2nc(-c3ccccc3Cl)no2)[nH]1` gave TGFb inhibitor -24.3% and HepG2 tox -4.7%.
Screening COc1ccc(/C=N/Nc2nc(=O)[nH]nc2C)cc1[N+](=O)[O-] returned TGFb inhibitor 6.9%, ATXN viability inactive, HepG2 tox -3.0%, Gal4-VP16 FLuc 1.3% and RORgamma inh -4.3%.
